Data taken from PubChem BioAssay (NCI).
Compounds without any hit were thinned out: in the full panel of roughly 79,000, 15% have a hit. Cut-off read from the data, not from the text of the source: active = growth inhibition above about 70%; inactive = the rest.

Experiments:
[1] = NCI Yeast Anticancer Drug Screen. Data for the rad50 strain (AID 155);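 note: 0% = growth of vehicle-only cultures of the same strain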; settings: S. cerevisiae rad50 strain growth inhibition; at 50.0 µM; hits give high values
Procedure, shortened: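 Compounds were tested on a yeast strain with an engineered DNA damage repair alteration; the reported value is growth inhibition normalised to vehicle treatment.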

[2] = NCI Yeast Anticancer Drug Screen. Data for the mec2-1 strain (AID 157); settings: S. cerevisiae mec2-1 strain, at 50.0 µM, hits give high values
Procedure, shortened: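 Using mec2-1 yeast: add compound, measure growth, express inhibition versus vehicle-treated cultures.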

[3] = NCI Yeast Anticancer Drug Screen. Data for the sgs1 mgt1 strain (AID 161);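 note: 0% = growth of cultures given vehicle only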; settings: S. cerevisiae sgs1 mgt1 strain, at 50.0 µM, hits give high values
Procedure, shortened: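 This yeast growth screen uses a strain with defined DNA-repair lesions; compound-treated growth is compared with vehicle-treated growth.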

[4] = NCI Yeast Anticancer Drug Screen. Data for the cln2 rad14 strain (AID 165);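 note: 0% = growth equal to vehicle treated cultures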; settings: S. cerevisiae cln2 rad14 strain, at 50.0 µM, hits give high values
Procedure, shortened: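 Yeast strain cln2 rad14, bearing defects in cell cycle control and DNA repair, serves as the test system; values reflect growth inhibition compared with vehicle.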

[5] = NCI Yeast Anticancer Drug Screen. Data for the bub3 strain (AID 167); settings: S. cerevisiae bub3 mutant strain, at 50.0 µM, hits give high values
Procedure, shortened: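 Growth of a checkpoint-deficient yeast mutant is measured after compound exposure. Values represent inhibition relative to vehicle.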

[6] = NCI Yeast Anticancer Drug Screen. Data for the mlh1 rad18 strain (AID 175); settings: S. cerevisiae mlh1 rad18 strain growth inhibition; at 50.0 µM; hits give high values
Procedure, shortened: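 Steps: expose repair-defective yeast to compound; measure growth; express inhibition against vehicle-treated controls.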

Measured: growth inhibition

COC1=CC(=O)C(c2cc(O)c(OC)cc2O)=CC1=O
inactive: [1] -0.15% | [2] 4.45% | [3] -3.65% | [4] -8.65% | [5] 4.5% | [6] 5.2%

C=CC(=NC(C)C)N(C)c1ccccc1
inactive: [1] 5.2% | [2] 13.9% | [3] 1.7% | [4] -7.9% | [5] 26.5% | [6] -1.8%

COc1ccc(C(=O)C(C)CN2CCOCC2)cc1 (stereo not drawn)
inactive: [1] 68.1% | [2] 22.6% | [3] 40.5% | [4] 32.6% | [5] 52.8% | [6] 53.5%

CCC(c1ccc(OC)cc1)C(C(C)=O)c1ccc(OC)cc1 (stereo not drawn)
inactive: [1] -5.55% | [2] -13% | [3] -4.1% | [4] -22.9% | [5] 25.6% | [6] -5.85%

S=c1sc2cscc2s1
inactive: [1] -6.7% | [2] 18.6% | [3] -8.5% | [4] 28.6% | [5] -3% | [6] -1.8%

C=CCCC1(C)OC(C)C(C)O1 (stereo not drawn)
inactive: [1] 8.75% | [2] 3.65% | [3] -0.95% | [4] -33% | [5] -5.85% | [6] -4.9%

CCCCc1cc(/C=N\NC(N)=O)c2ccccc2n1
inactive: [1] -0.6% | [2] -14.2% | [3] -1.1% | [4] 1.45% | [5] -5.35% | [6] 18.8%

CCNC(=O)OCc1c(COC(=O)NCC)c(-c2ccc(Cl)c(Cl)c2)n2c1CCC2
inactive: [1] 27.4% | [2] 24.8% | [3] 35.4% | [4] 66.5% | [5] 10.4% | [6] 40.8%

COC(=O)c1ccc(NC(=O)c2cc(OC)c(OC)c(OC)c2)cc1
inactive: [1] -24.3% | [2] -24.1% | [3] -19.4% | [4] -5.05% | [5] -9% | [6] -24%

NC(=O)C(=O)C(c1ccccc1)S(=O)(=O)Cc1ccccc1 (stereo not drawn)
inactive: [1] -59.5% | [2] -39.1% | [3] -40.3% | [4] -13.7% | [5] -25.4% | [6] -32.1%

O=C1CCC(=O)N2C(=O)CCC(=O)N12
inactive: [1] -33.5% | [2] -26.3% | [3] -18.9% | [4] -15.3% | [5] 0.45% | [6] 3.45%

CC(=O)OC1C(COS(=O)(=O)c2ccc(C)cc2)OCOC(COS(=O)(=O)c2ccc(C)cc2)C1OC(C)=O (stereo not drawn)
inactive: [1] 0.2% | [2] 4.4% | [3] -0.55% | [4] -26.2% | [5] -0.7% | [6] 18.4%

Cc1ccc2nc(-c3ccc(Cl)cc3Cl)oc(=O)c2c1
inactive: [1] -9.35% | [2] 3.8% | [3] 20.4% | [4] -12.8% | [5] 20.6% | [6] -7.15%

CCNC(=O)C(C(=O)OCCN(CC)CC)c1ccccc1 (stereo not drawn)
inactive: [1] 2.05% | [2] 5.7% | [3] -3.3% | [4] -1.05% | [5] -14.7% | [6] 16.7%

CCNC(=O)OCCN(CCOC(=O)NCC)CCc1cccc(OC)c1OC
inactive: [1] 6.1% | [2] 6.65% | [3] -7.3% | [4] 1.95% | [5] -3.5% | [6] 20.6%

C#CC[N+](C)(CC#C)CC#C
inactive: [1] 9.85% | [2] 7.8% | [3] 13% | [4] 11.9% | [5] 9.7% | [6] 9.2%

O=Cc1ccc(OCCCOc2ccc([N+](=O)[O-])cc2)cc1
inactive: [1] -5.1% | [2] 1.6% | [3] 11.3% | [4] -12.1% | [5] 33.1% | [6] 42%

Nc1ccccc1C(F)(F)F
inactive: [1] 2.45% | [2] 5.65% | [3] 1.2% | [4] 4.1% | [5] 3.3% | [6] 8.25%

CCOC(=O)N/N=C(/OCC)c1ccccc1
inactive: [1] 9.75% | [2] 2.7% | [3] -7.2% | [4] 5.8% | [5] 13.8% | [6] 5.8%

C=C(Br)CN=CN(C)C
inactive: [1] 23.6% | [2] 1.35% | [3] 10.9% | [4] 1.35% | [5] -10.1% | [6] 23.1%

Nc1nc2c(N)cc(C(F)(F)F)cc2nc1-c1ccccc1
inactive: [1] -38.2% | [2] -17.2% | [3] -1.9% | [4] 7.95% | [5] -6.25% | [6] -12.4%

CCCCOC(=O)C12CCCCC1O2 (stereo not drawn)
inactive: [1] -29.1% | [2] -29.9% | [3] -12.8% | [4] 2.55% | [5] -29.1% | [6] -0.55%

Cc1cc2c(nn1)CCc1c-2no[n+]1[O-]
inactive: [1] 3.15% | [2] -32.1% | [3] -10.4% | [4] 22.5% | [5] 3.45% | [6] -2.8%

c1cc(Sc2nc(Sc3ccncc3)nc(Sc3ccncc3)n2)ccn1
inactive: [1] 5.15% | [2] 8.6% | [3] 14.8% | [4] 39.2% | [5] -9.7% | [6] -7.25%

CC(=O)c1c(O)ccc2c1CC(CC=O)O2 (stereo not drawn)
inactive: [1] 18.6% | [2] -1.05% | [3] -20.9% | [4] 0.75% | [5] 9.05% | [6] -21.4%

O=c1[nH]cnc2nn(C3OC(CO)C(O)C3O)cc12 (stereo not drawn)
inactive: [1] -20.4% | [2] 12.9% | [3] -6.85% | [4] -5.65% | [5] 9.25% | [6] -18.9%

O=[N+]([O-])/C(N=Nc1ccc2ccccc2c1Br)=N/Nc1ccc2ccccc2c1Br
inactive: [1] 34.5% | [2] 5.85% | [3] 19.4% | [4] -2.85% | [5] -0.2% | [6] 13.2%

CCC1=NO[C@@H](C(=O)OCc2ccccc2)[C@H]1C
inactive: [1] -12.2% | [2] 5.25% | [3] -7.2% | [4] -29.2% | [5] 9.15% | [6] -21.4%

C/C=C(\CC)C(C#N)(CC)C(=O)OCC (stereo not drawn)
inactive: [1] 20.9% | [2] -18.4% | [3] -7.5% | [4] -6.25% | [5] -30.3% | [6] -24.8%

CCC1(C)OCC(CCCCO)O1 (stereo not drawn)
inactive: [1] -16.2% | [2] -14.9% | [3] -9.4% | [4] -34.9% | [5] -11.4% | [6] 14.3%

COc1ccccc1OCC(COC(=O)Nc1ccccc1)OC(=O)Nc1ccccc1 (stereo not drawn)
inactive: [1] -44.2% | [2] -27.2% | [3] -30.4% | [4] -0.6% | [5] -17.6% | [6] -17.8%

O=C(NCCCCCCNC(=O)c1ccccn1)c1ccccn1
inactive: [1] 0.25% | [2] -9.9% | [3] 9.05% | [4] -7.15% | [5] -14.8% | [6] -0.8%

O=C(Nc1ccc(Cl)cc1C(F)(F)F)C(=O)Nn1c(=S)[nH]c2ccccc2c1=O
inactive: [1] -5.9% | [2] -15.2% | [3] 8.5% | [4] -2.7% | [5] -1.1% | [6] 18.9%

O=C1OC(c2ccc(O)c(-c3ccccc3)c2)(c2ccc(O)c(-c3ccccc3)c2)c2c(Cl)c(Cl)c(Cl)c(Cl)c21
inactive: [1] -16.4% | [2] -18.4% | [3] 19.1% | [4] -18.6% | [5] -33.1% | [6] 1.45%

Cc1cc(C)nc(NC(=O)COc2ccc(Cl)cc2)c1
inactive: [1] -15.7% | [2] 5.95% | [3] -20.8% | [4] -39.7% | [5] -37.5% | [6] -14.8%

FC12CCC(F)(CC1)CC2
inactive: [1] -7.85% | [2] 20.1% | [3] -7.5% | [4] -13.9% | [5] 7.6% | [6] -2.55%

NC(=O)C1C[C@@H](O)CN1C(=O)c1ccc2c(c1)OCO2 (stereo partly drawn)
inactive: [1] -11.6% | [2] -9.8% | [3] -24.6% | [4] 6.5% | [5] 3.05% | [6] 1.25%

CC(C)NC(=O)OCc1c(COC(=O)NC(C)C)c(S(=O)c2ccccc2)n2c1CCC2 (stereo not drawn)
inactive: [1] 12.6% | [2] 5.3% | [3] 9.05% | [4] -27.1% | [5] 18.6% | [6] -6.4%
